Test results from the supplement of paper PMC8728848.
Many of the other results were omitted from the sample, so the strongest signals are more common in it than they were.

How the values were obtained:
Test in all cases: glycan array binding signal (z-score within array); higher = stronger binding
Settings in all cases: glycan notation: IUPAC condensed, linker removed
[1] = biological target: Fuc(a1-2)Gal(b1-3)GalNAc(b1-3)Gal
Outline: (§1)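 The binding signal is a Z-score computed within each array. Data were drawn from 3228 arrays in the Consortium for Functional Glycomics database, restricted to those with a known protein sequence. Scores were averaged over arrays of the same protein sequence at different concentrations or buffers, and over linkers, and negative values can be taken as non-binding.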

Fuc(a1-2)Gal(b1-4)GlcNAc = biological target: Fuc(a1-2)Gal(b1-4)GlcNAc
Outline: as §1

[2] = biological target: Fuc(a1-2)Gal(b1-4)[Fuc(a1-3)]GlcNAc
Outline: as §1

[3] = biological target: Fuc(a1-2)Gal(b1-4)[Fuc(a1-3)]GlcNAc(b1-3)Gal(b1-4)[Fuc(a1-3)]GlcNAc(b1-3)Gal(b1-4)[Fuc(a1-3)]GlcNAc
Outline: as §1

[4] = biological target: Fuc(a1-2)[GalNAc(a1-3)]Gal(b1-4)[Fuc(a1-3)]GlcNAc
Outline: as §1

[5] = biological target: Gal(b1-3)GalNAc(b1-4)Gal(b1-4)Glc
Outline: as §1

[6] = biological target: Gal(b1-3)GlcNAc(b1-3)Gal(b1-3)GlcNAc
Outline: as §1

[7] = biological target: Gal(b1-4)GlcNAc(b1-2)Man(a1-3)Man(b1-4)GlcNAc(b1-4)GlcNAc
Outline: as §1

[8] = biological target: Gal(b1-4)GlcNAc(b1-2)Man(a1-3)[Gal(b1-4)GlcNAc(b1-2)Man(a1-6)]Man(b1-4)GlcNAc(b1-4)GlcNAc
Outline: as §1

[9] = biological target: Gal(b1-4)GlcNAc(b1-6)GalNAc
Outline: as §1

Gal3S(b1-4)GlcNAc = biological target: Gal3S(b1-4)GlcNAc
Outline: as §1

Gal3S(b1-4)GlcNAc6S = biological target: Gal3S(b1-4)GlcNAc6S
Outline: as §1

Gal6S(b1-4)GlcNAc6S = biological target: Gal6S(b1-4)GlcNAc6S
Outline: as §1

Glc(a1-4)Glc = biological target: Glc(a1-4)Glc
Outline: as §1

[10] = biological target: GlcNAc(a1-4)Gal(b1-4)GalNAc
Outline: as §1

[11] = biological target: GlcNAc(a1-4)Gal(b1-4)GlcNAc(b1-3)Gal(b1-4)GlcNAc
Outline: as §1

[12] = biological target: GlcNAc(b1-2)Man(a1-3)[GlcNAc(b1-2)Man(a1-6)]Man(b1-4)GlcNAc(b1-4)[Fuc(a1-6)]GlcNAc
Outline: as §1

GlcNAc(b1-3)GalNAc = biological target: GlcNAc(b1-3)GalNAc
Outline: as §1

[13] = biological target: GlcNAc(b1-3)[GlcNAc(b1-6)]Gal(b1-4)GlcNAc
Outline: as §1

Kdn(a2-3)Gal(b1-3)GalNAc = biological target: Kdn(a2-3)Gal(b1-3)GalNAc
Outline: as §1

[14] = biological target: Man(a1-2)Man(a1-6)[Man(a1-3)]Man(a1-6)[Man(a1-2)Man(a1-2)Man(a1-3)]Man(b1-4)GlcNAc(b1-4)GlcNAc
Outline: as §1

[15] = biological target: Neu5Ac(a2-3)Gal(b1-3)GlcNAc6S
Outline: as §1

[16] = biological target: Neu5Ac(a2-3)Gal(b1-4)GlcNAc(b1-6)[Neu5Ac(a2-3)Gal(b1-3)]GalNAc
Outline: as §1

[17] = biological target: Neu5Ac(a2-3)Gal(b1-4)GlcNAc6S
Outline: as §1

[18] = biological target: Neu5Ac(a2-3)Gal(b1-4)[Fuc(a1-3)]GlcNAc(b1-3)Gal(b1-4)GlcNAc
Outline: as §1

[19] = biological target: Neu5Gc(b2-6)Gal(b1-4)GlcNAc
Outline: as §1

[20] = biological target: Fuc(a1-2)Gal(b1-4)GlcNAc(b1-3)Gal(b1-4)GlcNAc(b1-3)Gal(b1-4)GlcNAc
Outline: as §1

[21] = biological target: Fuc(a1-2)Gal(b1-4)[Fuc(a1-3)]GlcNAc(b1-3)Gal(b1-4)[Fuc(a1-3)]GlcNAc
Outline: as §1

[22] = biological target: Fuc(a1-2)[Gal(a1-3)]Gal(b1-3)GlcNAc
Outline: as §1

[23] = biological target: Fuc(a1-3)[Gal(b1-4)]GlcNAc(b1-2)Man(a1-3)[Fuc(a1-3)[Gal(b1-4)]GlcNAc(b1-2)Man(a1-6)]Man(b1-4)GlcNAc(b1-4)GlcNAc
Outline: as §1

[24] = biological target: Fuc(a1-3)[Neu5Ac(a2-3)]Gal(b1-4)GlcNAc(b1-3)GalNAc
Outline: as §1

[25] = biological target: Gal(b1-3)GalNAc(a1-3)[Fuc(a1-2)]Gal(b1-4)GlcNAc
Outline: as §1

[26] = biological target: Gal(b1-3)[Fuc(a1-4)]GlcNAc(b1-2)Man(a1-3)[Gal(b1-3)[Fuc(a1-4)]GlcNAc(b1-2)Man(a1-6)]Man(b1-4)GlcNAc(b1-4)[Fuc(a1-6)]GlcNAc
Outline: as §1

[27] = biological target: Gal(b1-4)GlcNAc(b1-3)GalNAc
Outline: as §1

[28] = biological target: Gal3S(b1-3)[Fuc(a1-4)]GlcNAc
Outline: as §1

[29] = biological target: GlcNAc(a1-4)Gal(b1-4)GlcNAc(b1-3)Gal(b1-4)[Fuc(a1-3)]GlcNAc(b1-3)Gal(b1-4)[Fuc(a1-3)]GlcNAc
Outline: as §1

[30] = biological target: GlcNAc(b1-3)Gal(b1-3)GalNAc
Outline: as §1

[31] = biological target: Man(a1-2)Man(a1-2)Man(a1-3)Man
Outline: as §1

Man(a1-3)[Man(a1-6)]Man = biological target: Man(a1-3)[Man(a1-6)]Man
Outline: as §1

[32] = biological target: Man(a1-3)[Man(a1-6)]Man(a1-6)[Man(a1-2)Man(a1-3)]Man(b1-4)GlcNAc(b1-4)GlcNAc
Outline: as §1

[33] = biological target: Neu5Ac(a2-3)Gal(b1-3)GalNAc(b1-4)[Neu5Ac(a2-3)]Gal(b1-4)Glc
Outline: as §1

[34] = biological target: Neu5Ac(a2-3)Gal(b1-4)GlcNAc(b1-3)GalNAc
Outline: as §1

[35] = biological target: Neu5Ac(a2-3)Gal(b1-4)[Fuc(a1-3)]GlcNAc6S
Outline: as §1

[36] = biological target: Neu5Ac(a2-6)Gal(b1-4)GlcNAc(b1-2)Man(a1-3)[Neu5Ac(a2-6)Gal(b1-4)GlcNAc(b1-2)Man(a1-6)]Man(b1-4)GlcNAc(b1-4)GlcNAc
Outline: as §1

[37] = biological target: Neu5Ac(a2-6)Gal(b1-4)GlcNAc(b1-2)Man(a1-6)[Gal(b1-4)GlcNAc(b1-2)Man(a1-3)]Man(b1-4)GlcNAc(b1-4)GlcNAc
Outline: as §1

[38] = biological target: Neu5Ac(a2-6)Gal(b1-4)GlcNAc(b1-2)Man(a1-6)[Man(a1-3)]Man(b1-4)GlcNAc(b1-4)GlcNAc
Outline: as §1

[39] = biological target: Neu5Ac(a2-6)Gal(b1-4)GlcNAc6S
Outline: as §1

Neu5Ac(a2-8)Neu5Ac = biological target: Neu5Ac(a2-8)Neu5Ac
Outline: as §1

[40] = biological target: Neu5Ac(a2-8)Neu5Ac(a2-3)[GalNAc(b1-4)]Gal(b1-4)Glc
Outline: as §1

B1: GALT1 615 (Arabidopsis thaliana), Q8L7F9 (protein)
chain: DPMRGSHHHHHHGMASMTGGQQMGRDLYDDDDKSRLQKPYITAAASVVVTPNTTLPMEWLRITLPDFMKEARNTQEAISGDDIAVVSGLFVEQNVSKEEREPLLTWNRLESLVDNAQSLVNGVDAIKEAGIVWESLVSAVEAKKLVDVNENQTRKGKEELCPQFLSKMNATEADGSSLKLQIPCGLTQGSSITVIGIPDGLVGSFRIDLTGQPLPGEPDPPIIVHYNVRLLGDKSTEDPVIVQNSWTASQDWGAEERCPKFDPDMNKKVDDLDECNKMVGGEINRTSSTSLQSNTSRGVPVAREASKHEKYFPFKQGFLSVATLRVGTEGMQMTVDGKHITSFAFRDTLEPWLVSEIRITGDFRLISILA
[1]
  glycan array binding signal (z-score): 8.63
Fuc(a1-2)Gal(b1-4)GlcNAc
  glycan array binding signal (z-score): -0.374
[2]
  glycan array binding signal (z-score): 4.77
[3]
  glycan array binding signal (z-score): 1.95
[4]
  glycan array binding signal (z-score): 1.82
[5]
  glycan array binding signal (z-score): -0.508
[6]
  glycan array binding signal (z-score): -0.271
[7]
  glycan array binding signal (z-score): -0.484
[8]
  glycan array binding signal (z-score): 0.081
[9]
  glycan array binding signal (z-score): -0.439
Gal3S(b1-4)GlcNAc
  glycan array binding signal (z-score): -0.208
Gal3S(b1-4)GlcNAc6S
  glycan array binding signal (z-score): -0.044
Gal6S(b1-4)GlcNAc6S
  glycan array binding signal (z-score): -0.309
Glc(a1-4)Glc
  glycan array binding signal (z-score): 3.74
[10]
  glycan array binding signal (z-score): 8
[11]
  glycan array binding signal (z-score): -0.46
[12]
  glycan array binding signal (z-score): 6.45
GlcNAc(b1-3)GalNAc
  glycan array binding signal (z-score): -0.386
[13]
  glycan array binding signal (z-score): -0.348
Kdn(a2-3)Gal(b1-3)GalNAc
  glycan array binding signal (z-score): -0.772
[14]
  glycan array binding signal (z-score): -0.415
[15]
  glycan array binding signal (z-score): -0.079
[16]
  glycan array binding signal (z-score): -0.225
[17]
  glycan array binding signal (z-score): -0.078
[18]
  glycan array binding signal (z-score): 0.904
[19]
  glycan array binding signal (z-score): -0.419

B2: GALT1 115 D492A (Arabidopsis thaliana), Q8L7F9 (protein)
chain: DPMRGSHHHHHHGMASMTGGQQMGRDLYDDDDKSRLQKPYITAAASVVVTPNTTLPMEWLRITLPDFMKEARNTQEAISGDDIAVVSGLFVEQNVSKEEREPLLTWNRLESLVDNAQSLVNGVDAIKEAGIVWESLVSAVEAKKLVDVNENQTRKGKEELCPQFLSKMNATEADGSSLKLQIPCGLTQGSSITVIGIPDGLVGSFRIDLTGQPLPGEPDPPIIVHYNVRLLGDKSTEDPVIVQNSWTASQDWGAEERCPKFDPDMNKKVDDLDECNKMVGGEINRTSSTSLQSNTSRGVPVAREASKHEKYFPFKQGFLSVATLRVGTEGMQMTVDGKHITSFAFRDTLEPWLVSEIRITGDFRLISILASGLPTSEESEHVVDLEALKSPTLSPLRPLDLVIGVFSTANNFKRRMAVRRTWMQYDDVRSGRVAVRFFVGLHKSPLVNLELWNEARTYGDVQLMPFVDYYSLISWKTLAICIFGTEVDSAKFIMKTDDAAFVRVDEVLLSLSMTNNTRGLIYGLINSDSQPIRNPDSKWYISYEEWPEEKYPPWAHGPGYIVSRDIAESVGKLFKEGNLKMFKLEDVAMGIWIAELTKHGLEPHYENDGRIISDGCKDGYVVAHYQSPAEMTCLWRKYQETKRSLCCREW
[1]
  glycan array binding signal (z-score): 1.79
[20]
  glycan array binding signal (z-score): 6.73
[2]
  glycan array binding signal (z-score): 8.05
[21]
  glycan array binding signal (z-score): -0.068
[22]
  glycan array binding signal (z-score): -0.352
[23]
  glycan array binding signal (z-score): -0.034
[24]
  glycan array binding signal (z-score): -0.012
[25]
  glycan array binding signal (z-score): 0.06
[26]
  glycan array binding signal (z-score): -0.152
[27]
  glycan array binding signal (z-score): -0.374
[9]
  glycan array binding signal (z-score): -0.406
[28]
  glycan array binding signal (z-score): -0.223
Gal3S(b1-4)GlcNAc
  glycan array binding signal (z-score): -0.298
[29]
  glycan array binding signal (z-score): 2.05
[12]
  glycan array binding signal (z-score): 2.9
[30]
  glycan array binding signal (z-score): 1.5
[31]
  glycan array binding signal (z-score): 0.15
Man(a1-3)[Man(a1-6)]Man
  glycan array binding signal (z-score): -0.244
[32]
  glycan array binding signal (z-score): 0.404
[33]
  glycan array binding signal (z-score): -0.335
[34]
  glycan array binding signal (z-score): -0.152
[18]
  glycan array binding signal (z-score): 0.671
[35]
  glycan array binding signal (z-score): -0.172
[36]
  glycan array binding signal (z-score): 0.357
[37]
  glycan array binding signal (z-score): -0.362
[38]
  glycan array binding signal (z-score): -0.139
[39]
  glycan array binding signal (z-score): 0.087
Neu5Ac(a2-8)Neu5Ac
  glycan array binding signal (z-score): -0.221
[40]
  glycan array binding signal (z-score): -0.078
[19]
  glycan array binding signal (z-score): 0.041
